Laboratory results reported in PubChem BioAssay (Tox21).
Records with an inconclusive call do not appear. Where a call stands in place of a potency, no number is given. The source made the active and inactive calls. The call rests on the fitted dose curve; in most records, active means well fitted inhibition curve with a large enough effect in the repeat runs; inconclusive means weak or mixed curves; inactive means no such curve, though single readings can be large or run the other way.

Molecular target: Cytochrome P450 2D6 (Homo sapiens) (UniProt P10635)
Assay: Cytochrome P450 Family 2 Subfamily D Member 6 (CYP2D6) small molecule antagonists: luciferase reporter qHTS assay (AID 1671196); further: nearly all actives have a fitted effect of over 50% in size
Conditions: P450-Glo CYP2D6 enzyme assay, luciferin luminescence, 1 h; series mostly up to 115 µM
From the text: U.S. Tox21 Program National Center for Advancing Translational Sciences [NCATS] U.S. Environmental Protection Agency [EPA] National Institutes of Environmental Health Sciences [NIEHS] National Toxicology Program [NTP] U.S. Food and Drug Administration [FDA] Tox21 Assay Overview: Cytochrome P450 (CYP) enzymes are membrane-bound hemeproteins that play a key role in metabolism of drugs and xenobiotics. Evaluation of the effect of chemicals on CYP isozymes is useful to minimize the adverse drug reactions and toxicities in drug development process. Tox21 chemicals were tested for their effect on CYP enzyme activities by using P450-Glo (TM) screening systems (Promega Corporation, Madison, WI). These systems provide a luminescent method containing proluciferin substrates and are converted to luciferin products by CYP isozymes. The luciferin products formed are detected with a luciferin detection reagent, and the amount of light produced is proportional to CYP activity. P450-Glo (TM) CYP2D6 screening system (Catalog. No. V9890) was used to detect the compounds that interfere in CYP2D6 activity.
Tox21 Assay Protocol Summary: Two ul of enzyme-substrate mix was dispensed into medium binding white/solid 1536-well plates (Greiner Bio-One North America Inc., Monroe, NC) using a BioRaptr Flying Reagent Dispenser (FRD, Beckman Coulter, Brea, CA). […] The assay plates were incubated at room temperature for 10 min. Then 2 ul of NADPH regeneration solution was added to each well of the assay plates using an FRD and incubated at room temperature for 1 h. The reaction was stopped by adding 4 ul of detection reagent using an FRD and after 20 min incubation at room temperature the luminescence signal was measured using a ViewLux plate reader (Perkin Elmer, Shelton, CT). Data were expressed as relative luminescence units.
Potency means the concentration at half of the fitted maximal effect.

Cytochrome P450 2D6 (Homo sapiens), sequence (P10635 whole entry, looked up): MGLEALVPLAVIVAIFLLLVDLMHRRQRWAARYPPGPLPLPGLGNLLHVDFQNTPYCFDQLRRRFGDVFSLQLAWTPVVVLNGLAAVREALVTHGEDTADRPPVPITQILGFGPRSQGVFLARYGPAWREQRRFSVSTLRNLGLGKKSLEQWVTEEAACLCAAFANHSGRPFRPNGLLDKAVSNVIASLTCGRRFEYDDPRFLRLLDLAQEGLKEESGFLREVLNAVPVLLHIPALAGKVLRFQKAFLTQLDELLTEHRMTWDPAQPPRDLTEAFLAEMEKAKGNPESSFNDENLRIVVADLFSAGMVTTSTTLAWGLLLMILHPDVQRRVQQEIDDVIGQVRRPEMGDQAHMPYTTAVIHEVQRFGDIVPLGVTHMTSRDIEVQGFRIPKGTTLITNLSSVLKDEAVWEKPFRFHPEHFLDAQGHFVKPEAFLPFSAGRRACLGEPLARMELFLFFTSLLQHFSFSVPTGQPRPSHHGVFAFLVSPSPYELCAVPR

Row | SMILES | Potency
1 | CCn1cc[n+](C)c1 (tested in a mixture with another compound) | inactive
2 | CC#C[C@]1(O)CC[C@H]2[C@@H]3C[C@H](C)C4=CC(=O)CC[C@]4(C)[C@H]3CC[C@@]21C | inactive
3 | CCOP(=O)(OCC)Oc1nc(Cl)c(Cl)cc1Cl | 5.61 µM (active)
4 | CO/N=C(/C1=NOCCO1)c1ccccc1Oc1ncnc(Oc2ccccc2Cl)c1F | inactive
5 | COc1ccc2c(c1OC)C(=O)O[C@@H]2[C@H]1c2cc3c(cc2CCN1C)OCO3 | 35.2 µM (active)
6 | COC(=O)/C=C(\C)OP(=O)(OC)OC | 31.7 µM (active)
7 | c1ccc2nc(N3CCNCC3)ccc2c1 | inactive
8 | O=S(=O)(O)F | inactive
9 | COc1nc(C)nc(NC(=O)NS(=O)(=O)c2ccccc2Cl)n1 | inactive
10 | O=C1C2(Cl)C3(Cl)C4(Cl)C(Cl)(Cl)C5(Cl)C3(Cl)C1(Cl)C5(Cl)C24Cl (stereo not given) | inactive
11 | CC(Cc1ccc2c(c1)OCO2)NO (stereo not given) | 38.6 µM (active)
12 | CCC1(CC)C(=O)N=C(O)NC1=O | inactive
13 | CCN(CC)CCc1c[nH]c2ccccc12 | 5.26 µM (active)
14 | CCN(CC)C(=S)S | inactive
15 | C[C@]12C/C(=C/O)C(=O)C[C@@H]1CC[C@@H]1[C@@H]2CC[C@@]2(C)[C@H]1CC[C@]2(C)O | inactive
16 | C#CC1(O)CCCCC1 | inactive
17 | CNC(=O)/C=C(\C)OP(=O)(OC)OC | inactive
18 | COP(=O)(OC)O/C(=C\Cl)c1cc(Cl)c(Cl)cc1Cl | 79.6 µM (active)
19 | CNC(=O)Oc1cc(C)cc(C(C)C)c1 | 39.9 µM (active)
20 | CCOP(=O)(Sc1ccccc1)Sc1ccccc1 | 56.4 µM (active)

Row | SMILES | Potency
21 | N#CSCc1ccccc1 | 45 µM (active)
22 | O=c1[nH]c(Cl)c(Cl)cc1Cl | inactive
23 | CCC(C)c1cccc(C(C)CC)c1O (stereo not given) | inactive
24 | CN/C(=N\[N+](=O)[O-])NCc1cnc(Cl)s1 | inactive
25 | C[C@]12CC[C@H]3[C@@H](CCC4=CC(=O)CC[C@@H]43)[C@@H]1CC[C@@H]2OC(=O)CCc1ccco1 | inactive
26 | Brc1cccc(-c2ccccc2)c1 | inactive
27 | CCO/N=C(\CC)C1=C(O)CC(c2c(C)cc(C)cc2C)CC1=O (stereo not given) | 27.5 µM (active)
28 | [F][Sn]([c]1ccccc1)([c]1ccccc1)[c]1ccccc1 | 2.83 µM (active)
29 | O=c1[nH]c2cc(Cl)ccc2n1C1CCNCC1 | 15.5 µM (active)
30 | CCOC(=O)Cc1ccccc1 | inactive
31 | ClC(Cl)C(Cl)(Cl)Cl | inactive
32 | S=C=Nc1ccccc1 | 73.3 µM (active)
33 | CC1=C2C[C@H]3[C@@H](CC=C4C[C@@H](O)CC[C@@]43C)[C@@H]2CC[C@]12O[C@@H]1C[C@H](C)CN[C@H]1[C@H]2C | inactive
34 | O=C(Nc1ccc(F)cc1F)c1cccnc1Oc1cccc(C(F)(F)F)c1 | inactive
35 | CCOP(=S)(OCC)Oc1cc(C)nc(N(CC)CC)n1 | 50.2 µM (active)
36 | C=CCOC(=O)c1ccccc1N | 63.7 µM (active)
37 | Oc1cc(Cl)cc(Cl)c1 | 71.7 µM (active)
38 | COP(=S)(OC)Oc1nc(Cl)c(Cl)cc1Cl | inactive
39 | CCOP(=O)(OCC)Oc1cc(C)nc(C(C)C)n1 | inactive
40 | O=[N+]([O-])c1ccc(Cl)c(Cl)c1Cl | inactive
